High-throughput results as filed in PubChem.
The full list was thinned out, with hits kept by preference.
Pf Dd2 growth = Plasmodium falciparum Dd2 growth inhibition; Potency, µM (top dose mostly 28.9 µM), hits mostly inhibitors; 120,000 compounds, 4.3% hits; AID 1347417; P. falciparum Dd2 growth, SYBR Green, 72 h; active = well fitted inhibition curve with a large enough effect; also: nearly all actives have a fitted effect of over 65% in size
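Infected erythrocytes (Dd2, 0.3% parasitemia, 2.5% hematocrit final) are added to compound in RPMI-1640/Albumax II medium, grown 72 h at 37C in low oxygen, then lysed with saponin/Triton-X containing SYBR Green and read by fluorescence.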
A number is an active result; – = inactive; ! = not active in a repeat.

SMILES	Pf Dd2 growth
COc1ccc(CN2CC3(C2)NC(=O)c2ccccc2O3)cc1	–
COc1ccc(NC(=O)O[C@@H]2CO[C@H]3[C@@H]2OC[C@@H]3NC(=O)Nc2cccc(C(F)(F)F)c2)cc1	–
COCC(=O)NC[C@@H]1CC[C@H]2C[C@@H]1C2(C)C	–
CCOC(=O)N1CCN(C(=O)CN(c2ccccc2F)S(=O)(=O)c2ccc(C)cc2)CC1	–
CN(CC1CCOCC1)C(=O)c1ccccc1Cl	–
O[C@H]1CC[C@@H](Cc2cc(-c3ccc(F)cc3)on2)O[C@@H]1CNC1CCNCC1	–
COc1ccc(CNC(=O)CSc2nc(-c3ccc(OC)cc3)cc(C(F)(F)F)n2)cc1	–
O=C(NCCc1nc2ccccc2[nH]1)C1CCN(C(=O)N2CC3CC(C2)[C@H]2CCCC(=O)N2C3)CC1 (stereo not given in full)	–
CN1CCN(C(CN)C2CCCCC2)CC1 (stereo not given)	28µM
O=C1CCN(C(=O)c2cccs2)CCCC(CO)CCN1 (stereo not given)	–
O=C(Nc1ccc(F)c(Cl)c1)N1CCC2(CC1)Oc1ccccc1C(=O)N2Cc1ccccc1F	–
CC(=O)c1cc(CN2C[C@H]3CC[C@@H]2CN(S(=O)(=O)N(C)C)C3)n(C)c1	–
COc1ccc(-c2ccc3c(N)c(C(=O)Nc4ccc(C(F)(F)F)cc4)sc3n2)cc1OC	–
CC(c1cccs1)N(C)Cc1cccc2ccccc12 (stereo not given)	13µM
CCc1cccc(OCC(=O)Nc2ccc(S(=O)(=O)Nc3ncccn3)cc2)c1	–
CC(C)CC(=O)NC[C@@H]1C[C@H](F)CN1C(=O)c1cn(CCN)nn1	–
CS(=O)(=O)N1CCCNCCNC(=O)CC1c1ccccc1 (stereo not given)	–
CCOC(=O)c1c(C)oc2nc(C)nc(N3CCN(c4cc(Cl)ccc4C)CC3)c12	8.9µM
COc1ccc(CN2CCCC(CO)(CC3CC3)C2)c(F)c1 (stereo not given)	12.6µM
Cc1ccc(-n2nc(C)c([C@@H]3C=C[C@@H](N)C3)c2C)cc1Cl	–
O=C(c1ccccc1)n1nc(-c2ccccc2)nc1NCc1ccc(F)cc1	–
CC(C)CCN1CCC(N2CCN(C(=O)c3ccccc3F)CC2)C1=O (stereo not given)	–
CN1CCC(C(=O)N2Cc3ccccc3CC3(CCCN(CC4CCNC4)C3)C2)CC1 (stereo not given)	–
O=C1NC(=NC2CCCCC2)C2(CCCN(Cc3cccnc3)C2)N1c1cccnc1 (stereo not given)	–
CCOC(=O)c1ccc(CNC(=O)N2CCC3(CC2)CN(c2ccccc2)C3=O)cc1	–
SMILES	Pf Dd2 growth
COC(=O)c1ccccc1NC(=O)N1CCc2c(sc3c2CCCC3)C1c1ccc(F)cc1 (stereo not given)	–
O=C(NC1CC1)c1ccc(Cn2c(SCc3ccccc3F)nc3cccnc32)cc1	–
Cc1ccc(-c2ncc(NC(=O)c3ccccc3C(F)(F)F)cn2)cc1	–
O=C(Nc1ccc(-c2nc3cc(NC(=O)c4ccc(F)cc4)ccc3o2)cc1)c1ccc(F)cc1	–
CCCCCNc1ncnc2c1CN(C1CCNCC1)C(=O)CN2C	–
COc1ccc(C2=CC(c3ccccc3F)n3ncc(C(=O)Nc4ccc(C)cc4)c3N2)cc1 (stereo not given)	7.9µM
CC1=C[C@@H](CN2CCN(c3ccccn3)CC2)[C@H](C(C)C)C[C@H]1Cc1nnc(-c2ccc([N+](=O)[O-])cc2)o1	3.5µM
CNC(=O)c1noc(CN2CCCC(CCc3ccccc3C(F)(F)F)C2)n1 (stereo not given)	–
COc1ccc(OC)c(NC(=O)Cn2c(-c3ccc(F)cc3)nc(C)c(CCO)c2=O)c1	–
Cc1ccccc1C(=O)N1C[C@@H](F)C[C@H]1C(=O)N1CCCCC1	–
COC1C(=O)N(C2CCNCC2)C12CCOCC2 (stereo not given)	–
Cc1cc(C)c(CNC(=O)c2cc(-c3cccc4[nH]ccc34)cc3ncn(C)c23)c(=O)[nH]1	–
CCC(=O)N1CCc2cc(CNC(=O)c3ccc(C#N)cc3)ccc21	–
Cn1cnc(C(=O)N2[C@@H]3CC[C@H]2CC(NC(=O)c2ccncc2)C3)c1 (stereo not given in full)	–
CCc1noc(-c2cn(C3CCN(C(=O)COc4ccc(F)cc4)C3)nn2)n1 (stereo not given)	–
COc1ccccc1NC(=O)Nc1ccc(-c2nnc3n2CCCC3)cc1	3.98µM
Cc1cc(=O)n(CC(=O)Nc2c(C)cccc2C)c(-c2ccc(F)cc2)n1	–
Cc1cc(C)c(CNC(=O)c2nc(-c3cccc(N4CCOCC4)c3)cc3[nH]ccc23)c(=O)[nH]1	8.9µM
Cc1cc(C)cc(-c2ccc(CN3CCCC(c4nc5ccc(F)cc5c(=O)[nH]4)C3)cc2)c1 (stereo not given)	10µM!
COc1ccc(Cn2ccn(Cc3cccc(C)c3)c(=O)c2=O)cc1	–
O=C(NCc1ccccc1)N1CCN(C(=O)N2CC3CC(C2)[C@H]2CCCC(=O)N2C3)CC1 (stereo not given in full)	–
CN1CC(=O)N(C2CCNCC2)Cc2c(NC3CCCCC3O)ncnc21 (stereo not given)	–
COc1ccc(CC(=O)NC2CCN(c3cn[nH]c(=O)c3)CC2)cc1	–
O=C(c1ccc(Cl)cc1)N1CCC2(CC1)COc1ccccc1[S+](=O)([O-])N2	–
Cc1nc(-c2ccc(F)cc2)n(CC(=O)Nc2ccc(F)cc2)c(=O)c1CCO	–
SMILES	Pf Dd2 growth
CN1CCN(C2(CNC(=O)c3ccc(C(C)(C)C)cc3)CCCCC2)CC1	–
COC(=O)[C@H](NC(=O)C1=C[C@@H](NS(=O)(=O)c2cccc(C(F)(F)F)c2)[C@@H](O)[C@H](O)C1)C(C)C	–
O=C1NCCCCCCN(C(=O)Cc2cccc(F)c2)[C@H]2CCC[C@@H]12	–
Cc1cccc(C(=O)N2CCCC(c3noc(COc4ccccc4)n3)C2)c1 (stereo not given)	–
COc1ccc([C@H]2C[C@@H](O)[C@@H](O)[C@@H]2NS(=O)(=O)c2ccccc2)cc1	–
CC(=O)N1CCNc2cc(Nc3ccc(F)cc3)ncc2C1	–
O=C(NCC(F)(F)F)c1cc(Br)cn2ccnc12	–
O=C1NC(=NC2CCCCC2)C2(CCCN(Cc3ccccc3)C2)N1c1cc(F)cc(F)c1 (stereo not given)	7.08µM
CCCCN1CCC(CNC(=O)c2cccc(C3CCNC3)c2)CC1 (stereo not given)	–
CCOC(=O)c1cnc2cc(Cl)c(OC)cc2c1Nc1ccc(Br)cc1C	–
COc1ccc(C(=O)Nc2ccc(-c3noc([C@@H]4CCCN4Cc4ccc(F)c(F)c4)n3)cn2)cc1	–
COc1ccc(-c2cnc(Nc3cc(F)cc(N4CCOCC4)c3)c3c2CCO3)cn1	11.2µM
CN1C(=O)CCCCC1C(=O)NC1CCCC1 (stereo not given)	–
Cc1noc(C)c1CN1CCCC(COc2ccccc2C(=O)N2CCC(C)CC2)C1 (stereo not given)	–
CCc1cccc(-n2nnnc2N2CCN(C(=O)NC3CCCCC3)CC2)c1	–
Clc1ccc(CCNC(c2nnc(-c3ccccc3)o2)c2ccccc2Cl)cc1 (stereo not given)	11.2µM
CCOC(=O)c1ccc(NC(=O)CCCc2nc(-c3cc(OC)c(OC)c(OC)c3)no2)cc1	13µM
COc1ccc(CN2CCOC[C@H]2c2ncc(-c3ccc(S(C)(=O)=O)cc3)[nH]2)cc1	–
COc1ccc(CCNC(=O)c2noc(-c3ccc[nH]c3=O)n2)cc1OC	–
Cc1ccc(NS(=O)(=O)c2cc(Br)cc3c2N(C(=O)C2CC2)CC3)cc1C	–
Cc1ccc(CN(C(=O)c2ccco2)c2ccc(CC(=O)N3CCCC3)cc2)cc1	–
Cc1noc(-c2ccn3c(CNC(=O)C(C)c4ccccc4)nnc3c2)n1 (stereo not given)	–
CC(C)CSc1ccccc1NC(=O)c1sc2nc(-c3ccncc3)ccc2c1N	3.2µM
CCn1c(CN2CCN(C)CC2)nc2ccccc21	–
COc1ccc(CNC(=O)c2cc(-c3ccc(OC)cc3)nc3n[nH]c(-c4cccc([N+](=O)[O-])c4)c23)cc1	–
COc1ccccc1N1CCN(C(CNC(=O)C(=O)NCc2cccnc2)c2cccnc2)CC1 (stereo not given)	–
